Where a chain is given by its changes, count along the chain named.
B1: GTATTTCA (ssRNA)
RNA 1: GAGUUCUACAGUCCGACGAUCCCAACGUAUUUCACACCUGGAAUUCUCGGGUGCCAA
RNA 2: UGGAGUGUGACAAUGGUGUUUG
DNA 1: GATCGTCGGACTGTAGAACTC
DNA 2: TTGGCACCCGAGAATTCCA
modifications: constant regions annealed to DNA blockers; guide miR-122 5' phosphate
B2: GTGTCCCA (ssRNA)
RNA 1: B1 RNA 1 with A29G, U31C, U32C
RNA 2: UGGAGUGUGACAAUGGUGUUUG
DNA 1: GATCGTCGGACTGTAGAACTC
DNA 2: TTGGCACCCGAGAATTCCA
modifications: constant regions annealed to DNA blockers; guide miR-122 5' phosphate
B3: ACATCCCG (ssRNA)
RNA 1: B1 RNA 1 with G27A, U28C, U31C, U32C, A34G
RNA 2: UGGAGUGUGACAAUGGUGUUUG
DNA 1: GATCGTCGGACTGTAGAACTC
DNA 2: TTGGCACCCGAGAATTCCA
modifications: constant regions annealed to DNA blockers; guide miR-122 5' phosphate
B4: ACGTCCCA (ssRNA)
RNA 1: B1 RNA 1 with G27A, U28C, A29G, U31C, U32C
RNA 2: UGGAGUGUGACAAUGGUGUUUG
DNA 1: GATCGTCGGACTGTAGAACTC
DNA 2: TTGGCACCCGAGAATTCCA
modifications: constant regions annealed to DNA blockers; guide miR-122 5' phosphate
B5: ACGCTCCG (ssRNA)
RNA 1: B1 RNA 1 with G27A, U28C, A29G, U30C, U32C, A34G
RNA 2: UGGAGUGUGACAAUGGUGUUUG
DNA 1: GATCGTCGGACTGTAGAACTC
DNA 2: TTGGCACCCGAGAATTCCA
modifications: constant regions annealed to DNA blockers; guide miR-122 5' phosphate
B6: GCACCTTA (ssRNA)
RNA 1: B1 RNA 1 with U28C, U30C, U31C, C33U
RNA 2: UGGAGUGUGACAAUGGUGUUUG
DNA 1: GATCGTCGGACTGTAGAACTC
DNA 2: TTGGCACCCGAGAATTCCA
modifications: constant regions annealed to DNA blockers; guide miR-122 5' phosphate
B7: ATATTCCA (ssRNA)
RNA 1: B1 RNA 1 with G27A, U32C
RNA 2: UGGAGUGUGACAAUGGUGUUUG
DNA 1: GATCGTCGGACTGTAGAACTC
DNA 2: TTGGCACCCGAGAATTCCA
modifications: constant regions annealed to DNA blockers; guide miR-122 5' phosphate
B8: ACATCCTG (ssRNA)
RNA 1: B1 RNA 1 with G27A, U28C, U31C, U32C, C33U, A34G
RNA 2: UGGAGUGUGACAAUGGUGUUUG
DNA 1: GATCGTCGGACTGTAGAACTC
DNA 2: TTGGCACCCGAGAATTCCA
modifications: constant regions annealed to DNA blockers; guide miR-122 5' phosphate
B9: GTACCTCA (ssRNA)
RNA 1: B1 RNA 1 with U30C, U31C
RNA 2: UGGAGUGUGACAAUGGUGUUUG
DNA 1: GATCGTCGGACTGTAGAACTC
DNA 2: TTGGCACCCGAGAATTCCA
modifications: constant regions annealed to DNA blockers; guide miR-122 5' phosphate
B10: GCGCCTTA (ssRNA)
RNA 1: B1 RNA 1 with U28C, A29G, U30C, U31C, C33U
RNA 2: UGGAGUGUGACAAUGGUGUUUG
DNA 1: GATCGTCGGACTGTAGAACTC
DNA 2: TTGGCACCCGAGAATTCCA
modifications: constant regions annealed to DNA blockers; guide miR-122 5' phosphate
B11: GCGTCCCA (ssRNA)
RNA 1: B1 RNA 1 with U28C, A29G, U31C, U32C
RNA 2: UGGAGUGUGACAAUGGUGUUUG
DNA 1: GATCGTCGGACTGTAGAACTC
DNA 2: TTGGCACCCGAGAATTCCA
modifications: constant regions annealed to DNA blockers; guide miR-122 5' phosphate
B12: ATGTTTCA (ssRNA)
RNA 1: B1 RNA 1 with G27A, A29G
RNA 2: UGGAGUGUGACAAUGGUGUUUG
DNA 1: GATCGTCGGACTGTAGAACTC
DNA 2: TTGGCACCCGAGAATTCCA
modifications: constant regions annealed to DNA blockers; guide miR-122 5' phosphate
B13: ACGTTTCA (ssRNA)
RNA 1: B1 RNA 1 with G27A, U28C, A29G
RNA 2: UGGAGUGUGACAAUGGUGUUUG
DNA 1: GATCGTCGGACTGTAGAACTC
DNA 2: TTGGCACCCGAGAATTCCA
modifications: constant regions annealed to DNA blockers; guide miR-122 5' phosphate
B14: GTATCTCA (ssRNA)
RNA 1: B1 RNA 1 with U31C
RNA 2: UGGAGUGUGACAAUGGUGUUUG
DNA 1: GATCGTCGGACTGTAGAACTC
DNA 2: TTGGCACCCGAGAATTCCA
modifications: constant regions annealed to DNA blockers; guide miR-122 5' phosphate
B15: ATATTTTA (ssRNA)
RNA 1: B1 RNA 1 with G27A, C33U
RNA 2: UGGAGUGUGACAAUGGUGUUUG
DNA 1: GATCGTCGGACTGTAGAACTC
DNA 2: TTGGCACCCGAGAATTCCA
modifications: constant regions annealed to DNA blockers; guide miR-122 5' phosphate
B16: ATGCCTCA (ssRNA)
RNA 1: B1 RNA 1 with G27A, A29G, U30C, U31C
RNA 2: UGGAGUGUGACAAUGGUGUUUG
DNA 1: GATCGTCGGACTGTAGAACTC
DNA 2: TTGGCACCCGAGAATTCCA
modifications: constant regions annealed to DNA blockers; guide miR-122 5' phosphate
B17: GCGTTTCA (ssRNA)
RNA 1: B1 RNA 1 with U28C, A29G
RNA 2: UGGAGUGUGACAAUGGUGUUUG
DNA 1: GATCGTCGGACTGTAGAACTC
DNA 2: TTGGCACCCGAGAATTCCA
modifications: constant regions annealed to DNA blockers; guide miR-122 5' phosphate
B18: GCGCTCCA (ssRNA)
RNA 1: B1 RNA 1 with U28C, A29G, U30C, U32C
RNA 2: UGGAGUGUGACAAUGGUGUUUG
DNA 1: GATCGTCGGACTGTAGAACTC
DNA 2: TTGGCACCCGAGAATTCCA
modifications: constant regions annealed to DNA blockers; guide miR-122 5' phosphate
B19: ACGCCCCA (ssRNA)
RNA 1: B1 RNA 1 with G27A, U28C, A29G, U30C, U31C, U32C
RNA 2: UGGAGUGUGACAAUGGUGUUUG
DNA 1: GATCGTCGGACTGTAGAACTC
DNA 2: TTGGCACCCGAGAATTCCA
modifications: constant regions annealed to DNA blockers; guide miR-122 5' phosphate

How the values were obtained:
Assay in all cases: RNA Bind-n-Seq (nitrocellulose filter binding and sequencing); miR-122 guide loaded in AGO2; 60 min incubation; 30 mM Tris pH 8.0, 100 mM potassium acetate, 2 mM magnesium acetate, 0.5 mM TCEP, 0.005% NP-40, 0.01 mg/ml yeast tRNA; 3 nM AGO2-miR-122, 100 nM RNA library; 60; high values mean tight binding
Conditions in all cases: protein: recombinant; tags: His6 (N-terminal, pFastBac HTA)
[1] = molecular target: AGO2 WT (phosphosite mutant background) (Homo sapiens, UniProt Q9UKV8 1-859, S387D;S824A;S828D;S831D;S834A)
In short: (§1)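 His-tagged AGO2 was expressed in Sf9 insect cells by baculovirus, loaded with a synthetic guide RNA, and purified by Ni-NTA and a biotinylated capture oligo. Bound RNA was extracted, reverse-transcribed, barcode-amplified and Illumina-sequenced. Fold enrichment is each sequence's read fraction divided by its input-library read fraction.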

AGO2 L192P = AGO2 L192P (Homo sapiens, UniProt Q9UKV8 1-859, L192P;S387D;S824A;S828D;S831D;S834A)
In short: as §1

AGO2 A367P = AGO2 A367P (Homo sapiens, UniProt Q9UKV8 1-859, A367P;S387D;S824A;S828D;S831D;S834A)
In short: as §1

AGO2 T357M = AGO2 T357M (Homo sapiens, UniProt Q9UKV8 1-859, T357M;S387D;S824A;S828D;S831D;S834A)
In short: as §1

AGO2 F182del = AGO2 F182del (Homo sapiens, UniProt Q9UKV8 1-859, S387D;S824A;S828D;S831D;S834A;del182-182)
In short: as §1

Chain of AGO2 T357M (Q9UKV8 whole entry T357M/S387D/S824A/S828D/S831D/S834A): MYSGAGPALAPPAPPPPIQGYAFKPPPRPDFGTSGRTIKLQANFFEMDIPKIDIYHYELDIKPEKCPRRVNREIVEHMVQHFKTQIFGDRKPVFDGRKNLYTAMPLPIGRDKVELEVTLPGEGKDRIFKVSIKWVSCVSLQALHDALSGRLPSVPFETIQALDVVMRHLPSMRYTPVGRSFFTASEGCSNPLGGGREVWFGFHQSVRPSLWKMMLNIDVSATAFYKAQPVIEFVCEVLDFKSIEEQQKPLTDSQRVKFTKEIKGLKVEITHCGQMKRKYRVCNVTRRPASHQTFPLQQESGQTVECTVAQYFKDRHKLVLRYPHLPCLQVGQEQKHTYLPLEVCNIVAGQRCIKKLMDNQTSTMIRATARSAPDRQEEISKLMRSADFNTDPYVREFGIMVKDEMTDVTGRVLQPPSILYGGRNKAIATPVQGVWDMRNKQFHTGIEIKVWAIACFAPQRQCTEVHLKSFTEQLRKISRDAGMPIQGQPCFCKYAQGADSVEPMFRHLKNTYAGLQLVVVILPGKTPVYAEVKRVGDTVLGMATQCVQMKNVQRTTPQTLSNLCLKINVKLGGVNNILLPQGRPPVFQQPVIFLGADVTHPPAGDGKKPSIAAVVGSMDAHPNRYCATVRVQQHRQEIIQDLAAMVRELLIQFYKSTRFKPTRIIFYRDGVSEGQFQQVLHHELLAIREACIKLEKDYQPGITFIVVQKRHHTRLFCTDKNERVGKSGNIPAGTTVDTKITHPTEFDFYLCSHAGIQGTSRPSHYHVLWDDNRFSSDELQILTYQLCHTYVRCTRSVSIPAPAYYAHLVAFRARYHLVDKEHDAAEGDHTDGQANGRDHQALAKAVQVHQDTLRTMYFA
Chain of AGO2 A367P (Q9UKV8 whole entry A367P/S387D/S824A/S828D/S831D/S834A): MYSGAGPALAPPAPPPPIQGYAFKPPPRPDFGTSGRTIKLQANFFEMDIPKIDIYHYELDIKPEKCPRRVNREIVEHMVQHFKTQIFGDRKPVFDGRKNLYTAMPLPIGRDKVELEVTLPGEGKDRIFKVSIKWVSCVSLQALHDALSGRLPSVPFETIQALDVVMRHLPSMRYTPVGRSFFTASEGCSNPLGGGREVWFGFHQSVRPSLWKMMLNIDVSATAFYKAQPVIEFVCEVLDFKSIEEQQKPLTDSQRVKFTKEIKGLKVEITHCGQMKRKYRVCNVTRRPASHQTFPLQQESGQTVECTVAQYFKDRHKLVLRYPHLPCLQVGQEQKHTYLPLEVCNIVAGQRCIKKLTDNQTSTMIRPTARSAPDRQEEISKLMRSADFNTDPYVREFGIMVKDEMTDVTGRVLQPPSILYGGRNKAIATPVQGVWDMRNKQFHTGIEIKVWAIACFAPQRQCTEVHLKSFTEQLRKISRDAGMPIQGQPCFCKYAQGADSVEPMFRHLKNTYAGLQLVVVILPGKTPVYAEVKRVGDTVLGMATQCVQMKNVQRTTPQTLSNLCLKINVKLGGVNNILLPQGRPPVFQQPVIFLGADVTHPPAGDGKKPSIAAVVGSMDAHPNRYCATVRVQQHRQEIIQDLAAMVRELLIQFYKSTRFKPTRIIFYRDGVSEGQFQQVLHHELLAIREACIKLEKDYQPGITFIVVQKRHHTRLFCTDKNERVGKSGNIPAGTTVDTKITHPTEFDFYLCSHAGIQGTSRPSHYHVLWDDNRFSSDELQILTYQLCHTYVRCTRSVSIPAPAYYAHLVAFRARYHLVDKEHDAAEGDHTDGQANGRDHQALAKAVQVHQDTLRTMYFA
Chain of AGO2 F182del (Q9UKV8 other isoform, or with tags, fused parts or gaps S387D;S824A;S828D;S831D;S834A;del182-182): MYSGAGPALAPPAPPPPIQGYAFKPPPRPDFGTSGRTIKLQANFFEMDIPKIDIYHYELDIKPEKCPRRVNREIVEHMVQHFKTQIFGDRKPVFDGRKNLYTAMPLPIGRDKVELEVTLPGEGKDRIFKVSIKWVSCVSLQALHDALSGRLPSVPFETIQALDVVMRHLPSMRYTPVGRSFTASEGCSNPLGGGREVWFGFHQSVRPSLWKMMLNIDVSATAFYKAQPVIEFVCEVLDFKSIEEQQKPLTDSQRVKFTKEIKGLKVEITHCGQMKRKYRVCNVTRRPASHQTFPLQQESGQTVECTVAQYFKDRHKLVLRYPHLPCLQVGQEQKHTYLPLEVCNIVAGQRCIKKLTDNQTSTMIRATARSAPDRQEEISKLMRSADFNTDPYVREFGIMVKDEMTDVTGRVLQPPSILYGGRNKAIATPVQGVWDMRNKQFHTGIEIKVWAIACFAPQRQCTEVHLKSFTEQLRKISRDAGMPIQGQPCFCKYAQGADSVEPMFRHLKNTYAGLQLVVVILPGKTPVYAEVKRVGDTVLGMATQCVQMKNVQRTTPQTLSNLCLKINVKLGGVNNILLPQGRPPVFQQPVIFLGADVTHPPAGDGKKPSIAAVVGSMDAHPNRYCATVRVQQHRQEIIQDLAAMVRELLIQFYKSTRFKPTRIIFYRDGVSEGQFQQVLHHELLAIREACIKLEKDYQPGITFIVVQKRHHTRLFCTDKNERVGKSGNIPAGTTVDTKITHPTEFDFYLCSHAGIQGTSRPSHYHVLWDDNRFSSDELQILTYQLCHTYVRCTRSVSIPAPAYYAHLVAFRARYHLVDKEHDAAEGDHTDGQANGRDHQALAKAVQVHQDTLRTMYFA
Chain of AGO2 WT (phosphosite mutant background) (Q9UKV8 whole entry S387D/S824A/S828D/S831D/S834A): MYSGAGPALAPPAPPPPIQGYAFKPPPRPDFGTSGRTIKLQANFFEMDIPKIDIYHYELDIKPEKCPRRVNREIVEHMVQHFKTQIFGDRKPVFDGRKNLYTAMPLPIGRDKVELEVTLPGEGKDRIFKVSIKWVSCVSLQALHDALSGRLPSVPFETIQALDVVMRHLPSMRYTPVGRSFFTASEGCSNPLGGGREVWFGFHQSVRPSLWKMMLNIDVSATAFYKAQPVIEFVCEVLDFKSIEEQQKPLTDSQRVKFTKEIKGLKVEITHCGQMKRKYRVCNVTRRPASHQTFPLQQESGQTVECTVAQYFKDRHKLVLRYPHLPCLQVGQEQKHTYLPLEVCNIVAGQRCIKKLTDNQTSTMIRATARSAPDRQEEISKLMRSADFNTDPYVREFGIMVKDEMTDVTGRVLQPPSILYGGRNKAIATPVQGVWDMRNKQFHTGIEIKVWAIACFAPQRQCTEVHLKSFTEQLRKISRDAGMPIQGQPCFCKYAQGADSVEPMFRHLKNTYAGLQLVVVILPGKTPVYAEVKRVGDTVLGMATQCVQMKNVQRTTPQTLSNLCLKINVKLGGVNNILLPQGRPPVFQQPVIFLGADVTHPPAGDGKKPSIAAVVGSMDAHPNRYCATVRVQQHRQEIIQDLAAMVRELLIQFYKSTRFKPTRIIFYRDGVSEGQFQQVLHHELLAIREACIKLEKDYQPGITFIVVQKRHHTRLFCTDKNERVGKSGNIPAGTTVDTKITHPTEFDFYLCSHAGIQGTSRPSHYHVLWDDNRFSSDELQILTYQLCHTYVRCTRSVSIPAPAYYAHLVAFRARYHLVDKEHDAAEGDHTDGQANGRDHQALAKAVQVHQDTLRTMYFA
Chain of AGO2 L192P (Q9UKV8 whole entry L192P/S387D/S824A/S828D/S831D/S834A): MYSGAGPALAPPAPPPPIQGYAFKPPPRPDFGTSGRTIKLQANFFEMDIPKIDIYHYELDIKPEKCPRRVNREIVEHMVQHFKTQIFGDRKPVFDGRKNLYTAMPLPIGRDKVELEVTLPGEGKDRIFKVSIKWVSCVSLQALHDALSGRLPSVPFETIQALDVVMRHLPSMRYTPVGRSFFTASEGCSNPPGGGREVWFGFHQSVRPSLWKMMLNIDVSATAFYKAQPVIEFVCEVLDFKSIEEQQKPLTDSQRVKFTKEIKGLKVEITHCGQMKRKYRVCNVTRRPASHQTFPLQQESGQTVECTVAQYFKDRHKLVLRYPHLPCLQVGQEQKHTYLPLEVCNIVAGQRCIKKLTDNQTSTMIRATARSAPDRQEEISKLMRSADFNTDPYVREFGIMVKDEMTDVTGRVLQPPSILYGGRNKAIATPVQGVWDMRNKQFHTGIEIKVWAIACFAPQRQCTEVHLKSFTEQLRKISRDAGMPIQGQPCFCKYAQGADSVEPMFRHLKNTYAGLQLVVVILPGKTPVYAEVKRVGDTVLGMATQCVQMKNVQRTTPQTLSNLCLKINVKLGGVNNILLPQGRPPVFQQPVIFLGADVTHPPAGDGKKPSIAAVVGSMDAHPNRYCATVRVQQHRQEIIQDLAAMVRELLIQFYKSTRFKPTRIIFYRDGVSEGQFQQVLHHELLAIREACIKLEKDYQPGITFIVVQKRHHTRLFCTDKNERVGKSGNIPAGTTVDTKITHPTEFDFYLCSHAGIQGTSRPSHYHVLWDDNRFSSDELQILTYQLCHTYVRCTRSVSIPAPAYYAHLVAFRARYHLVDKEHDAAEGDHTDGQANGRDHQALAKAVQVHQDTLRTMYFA

Binder | binding signal [1] | binding signal (AGO2 L192P) | binding signal (AGO2 A367P) | binding signal (AGO2 T357M) | binding signal (AGO2 F182del)
B1 | 0.136 fold enrichment over input | 0.545 fold enrichment over input | 0.337 fold enrichment over input | 0.647 fold enrichment over input | 0.805 fold enrichment over input
B2 | 0.125 fold enrichment over input | 0.479 fold enrichment over input | 0.249 fold enrichment over input | 0.602 fold enrichment over input | 0.268 fold enrichment over input
B3 | 0.128 fold enrichment over input | 0.38 fold enrichment over input | 0.158 fold enrichment over input | 0.471 fold enrichment over input | 0.144 fold enrichment over input
B4 | 0.127 fold enrichment over input | 0.569 fold enrichment over input | 0.255 fold enrichment over input | 0.637 fold enrichment over input | 0.446 fold enrichment over input
B5 | 3.15 fold enrichment over input | 10.8 fold enrichment over input | 14 fold enrichment over input | 1.98 fold enrichment over input | 15.2 fold enrichment over input
B6 | 0.132 fold enrichment over input | 0.59 fold enrichment over input | 0.307 fold enrichment over input | 0.657 fold enrichment over input | 0.717 fold enrichment over input
B7 | 0.121 fold enrichment over input | 0.564 fold enrichment over input | 0.22 fold enrichment over input | 0.646 fold enrichment over input | 0.372 fold enrichment over input
B8 | 0.144 fold enrichment over input | 0.376 fold enrichment over input | 0.171 fold enrichment over input | 0.475 fold enrichment over input | 0.153 fold enrichment over input
B9 | 0.149 fold enrichment over input | 0.573 fold enrichment over input | 0.44 fold enrichment over input | 0.601 fold enrichment over input | 1.57 fold enrichment over input
B10 | 0.125 fold enrichment over input | 0.5 fold enrichment over input | 0.194 fold enrichment over input | 0.763 fold enrichment over input | –
B11 | 0.126 fold enrichment over input | 0.51 fold enrichment over input | 0.215 fold enrichment over input | 0.751 fold enrichment over input | 0.169 fold enrichment over input
B12 | 0.125 fold enrichment over input | 0.54 fold enrichment over input | 0.311 fold enrichment over input | 0.58 fold enrichment over input | 0.814 fold enrichment over input
B13 | 0.146 fold enrichment over input | 0.656 fold enrichment over input | 0.363 fold enrichment over input | 0.572 fold enrichment over input | 1.44 fold enrichment over input
B14 | 0.141 fold enrichment over input | 0.597 fold enrichment over input | 0.455 fold enrichment over input | 0.579 fold enrichment over input | 1.35 fold enrichment over input
B15 | 0.127 fold enrichment over input | 0.509 fold enrichment over input | 0.189 fold enrichment over input | 0.697 fold enrichment over input | –
B16 | 0.127 fold enrichment over input | 0.547 fold enrichment over input | 0.307 fold enrichment over input | 0.637 fold enrichment over input | 0.9 fold enrichment over input
B17 | 0.125 fold enrichment over input | 0.513 fold enrichment over input | 0.227 fold enrichment over input | 0.632 fold enrichment over input | 0.326 fold enrichment over input
B18 | 1.63 fold enrichment over input | 3.25 fold enrichment over input | 2.69 fold enrichment over input | 1.03 fold enrichment over input | 6.7 fold enrichment over input
B19 | 0.123 fold enrichment over input | 0.538 fold enrichment over input | 0.215 fold enrichment over input | 0.719 fold enrichment over input | 0.236 fold enrichment over input

Source: paper PMC12529666, “Dysregulation of AGO2-miRNA dynamics underlies the AGO2-associated Lessel–Kreienkamp syndrome”
